The panel holds about 83,000 compounds, 20% with a hit somewhere; the sample as a whole holds those more often.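 Method: cells in 96-well plates; compound added at one concentration; 48 h incubation; percent growth measured; values under 10 scored active.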 Unmarked numbers belong to inactive results. The source made the active and inactive calls.
What follows are molecules tested on CCRF-CEM leukemia (assay: NCI-60 one-dose screen, 48 h (100 = growth as untreated, 0 = no growth, -100 = all killed)). Details: 10 µM unless noted.

| Compound | growth |
| --- | --- |
| COc1ccc(NC(=O)Nc2ccc(OCc3ccc(F)cc3)cc2)cc1 | 83.7% |
| COc1ccc(/C=C/c2nc3ccccc3n3c(-c4ccc(Cl)cc4)nnc23)cc1 | 78.1% |
| CC1(C)CC[C@]2(C(=O)O)CC[C@]3(C)C(=CCC4[C@@]5(C)C[C@@H](O)[C@@H]6OC(c7ccccc7Br)OC[C@@]6(C)C5CC[C@]43C)C2C1 (some centres undefined) | 13.1% |
| CC(=O)OCC1OC(OC2C(COC(C)=O)OC(n3cc(COc4ccc5ccc(=O)oc5c4)nn3)C(OC(C)=O)C2OC(C)=O)C(OC(C)=O)C(OC(C)=O)C1OC(C)=O (centres undefined) | 100% |
| COc1ccc(Cc2nn(CC(=O)N/N=C/c3ccc(F)cc3)c(=O)c3c(C)noc23)cc1 | 70.4% |
| O=C(c1ccccc1)C(c1c[nH]c2ccccc12)c1c[nH]c2ccccc12 | 3.87% (active) |
| N=C1N=C(SCc2nc3ccccc3[nH]2)NC(=O)/C1=C/c1ccc(Cl)cc1 | 100% |
| Cn1cc(-c2cc3nc(-c4c[nH]c5ccc(Cl)cc45)cc(N)n3n2)c2ccccc21 | -21.5% (active) |
| CC1(C)CC[C@]2(C(=O)O)CC[C@]3(C)C(=CCC4[C@@]5(C)C[C@@H](O)[C@@H]6OC(c7ccco7)OC[C@@]6(C)C5CC[C@]43C)C2C1 (some centres undefined) | 21.7% |
| COc1ccc(C2CC(c3ccc(S(=O)(=O)NCCNc4nc(Nc5ccc(F)cc5)nc(N(C)C)n4)cc3)=Nc3c(N)nc(N)nc3N2)cc1 (centres undefined) | 36.2% |
| O=C(Nc1ccccc1)N1CCN(c2cc(-c3cn(-c4ccccc4)nc3-c3cccc(O)c3)ccn2)CC1 | 36.8% |
| CNS(=O)(=O)c1ccc(Nc2ccc(C(F)(F)F)cc2)c(-c2cn(C)cn2)c1 | 51.2% |
| CCS(=O)(=O)N1CCCC(C(=O)Nc2nc3ccc(NC(=O)c4ccc(F)c(OC)c4F)cc3s2)C1 (centres undefined) | 29.5% |
| COc1ccc(CCC2c3c(cc4c(c3OC)OCO4)CCN2C)cc1 (centres undefined) | 4.55% (active) |
| Nc1nc(-c2ccccc2)c(N=Nc2ccc([N+](=O)[O-])cc2Cl)s1 | 78.7% |
| CN(C)c1nc(NCCNS(=O)(=O)c2ccc(C3=Nc4c(N)nc(N)nc4NC(c4ccccc4)C3)cc2)nc(Nc2ccc(F)cc2)n1 (centres undefined) | 22.2% |
| N/C(=N\c1nc2ccccc2s1)NC(=O)Nc1ccc(Cl)cc1Cl | 5.6% (active) |
| CCCCn1c(O)c(N=Nc2nc(-c3cc4ccccc4oc3=O)cs2)c2cc(Br)ccc21 | 104% |
| Cc1cccc(-c2nc(Nc3cccc(S(N)(=O)=O)c3)c3ccccc3n2)c1 | 31.7% |
| Cn1cc(-c2cc(N)n3nc(-c4cn(C)c5ccccc45)cc3n2)c2cc(Br)ccc21 | -4.52% (active) |
| COc1cc2c(c(OC)c1OC)C(=O)CC(c1cccc(NC(=O)c3cc(NC(=O)[C@H](C)N)ccc3Cl)c1)O2 (some centres undefined) | 12.4% |
| C#CCOc1cc(N(CC)CC)ccc1C(C(=O)NC(C)(C)C)N(C(=O)C1CCc2cc(F)ccc2O1)c1cc(C)cc(C)c1 (centres undefined) | 36.3% |
| Cc1ccc(C2=NN(c3nc(-c4cc5ccccc5oc4=O)cs3)C(c3ccc(C)cc3)C2)cc1 (centres undefined) | 101% |
| Cn1cc(-c2nc(N)nnc2-c2c[nH]c3ccc(F)cc23)c2cc(Br)cnc21 | 5.12% (active) |

Reference: PubChem BioAssay (NCI)
